Screens: PubChem, several laboratories
Sampled rows, rich in hits. Any-hit rate of the full collection: about 1.2%.
Sa ugtP lethal: growth inhibition of S. aureus ugtP deletion strain | actives 0.54% (n = 330,000) | S. aureus RN4220 ugtP deletion, OD600 growth, 16 h | growth inhibition, % (concentration not given with the values); in the data active = growth inhibition above about 68%;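 also: plate controls were untreated wells for no effect and antibiotic for full effect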
PfHsp40 rescue: compounds rescuing yeast from Plasmodium falciparum HSP40 toxicity; S. cerevisiae expressing PfHsp40, growth rescue, ATP luminescence; growth rescue, % at 12.5 µM; actives 0.68% (n = 340,000); in the data active = growth rescue above about 28%, passing the limit was not always enough;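 also: yeast W303a lacking pdr1 and pdr3 grown in galactose medium; growth measured after three days at 30 °C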
Vc quorum ag-1: inducers of Vibrio cholerae quorum light production without autoinducers | AID 588436 | activation, % at 18.7 µM | actives 0.16% (n = 350,000) | V. cholerae BH1578 lux reporter, luminescence, 6 h; in the data active = activation mostly above about 9.7%, no sharp cut-off
RN4220 kill: S. aureus RN4220 growth inhibition; AID 1259311; inhibition, % (concentration not given with the values); OD600, 16 h; actives 0.33% (n = 330,000); in the data active = inhibition above about 85%;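 also: plate controls were untreated cells for no effect and reference antibiotic for full effect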
Mtb bLac sens: beta-lactam sensitization of Mtb H37Rv. M. tuberculosis H37Rv growth with meropenem, percent inhibition. inhibition, % at 25 µM. actives 0.27% (n = 330,000);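 also: growth measured after seven days incubation then overnight dye step; 0% = bacteria only wells and 100% = bacteria with antibiotic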
Vc quorum ag-2: induces V. cholerae light production without autoinducers; shares compounds with Vc quorum ag-1; V. cholerae BH1578 lux reporter, luminescence, 6 h; activation, % at 50 µM; 620 tested, under 10 active
HeLa 24h tox: cytotoxicity in HeLa cells at 24 hours. shares compounds with Vc quorum ag-1. HeLa viability, CellTiter-Glo ATP luminescence. activity change, negative = cytotoxicity, % at 35 µM. 25 tested, under 10 active;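 active = signal drop with fitted half-maximal concentration at or below twice the highest valid dose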
Active calls of the source: *; i = inactive; · = no result given; + = active, no number. Unless noted, no rule for the calls is given here.

SMILES	Sa ugtP lethal	PfHsp40 rescue	Vc quorum ag-1	RN4220 kill	Mtb bLac sens	Vc quorum ag-2	others
CN(C)c1ccc(C=NNC(=O)CNC(=O)/C=C/c2ccccc2)cc1	9	·	·	-3	·	·
O=C(NCCC(=O)N1CCN(c2ccc(F)cc2)CC1)c1ccco1	4	1	12	-2	·	100
CC(=O)C(=NNc1ccc(Br)cc1)Sc1cccc2cccnc12	-5	·	·	-2	·	·
CCCCn1c(=O)c(C(=O)Nc2ccccn2)c(O)c2ccccc21	-9	0	1	5	97	·
O=C(Nc1c(F)c(F)c(F)c(F)c1F)C1CCCCC1	3	-1	25	7	1	2
CCOc1ccc(C(=O)OCC(=O)N2CCCC2)cc1	7	1	25*	0	3	8
COc1ccc(-c2nnn(CC(=O)c3ccc4c(c3)OCCO4)n2)cc1OC	2	0	5.6*	4	-4	0
COc1ccc(Cl)cc1S(=O)(=O)NC(C)C(=O)NCCCn1ccnc1 (stereo unspecified)	7	1	14	3	-4	0
CN(C)CC(C)(C)CNC(=O)c1cc(=O)c2ccccc2o1	-2	-1	12	2	0	0
COC(=O)C1=C(C)N(CCCC(=O)O)C(=O)NC1c1cc2c(cc1[N+](=O)[O-])OCO2 (stereo unspecified)	6	-1	3	7	8	·
Cc1cc(C(=O)OCC(=O)Nc2c(Cl)cccc2C(F)(F)F)c(C)o1	3	2	9	5	-3	1
O=C1C=C(c2ccc(-c3ccccc3)c(F)c2)CC(c2ccc3c(c2)OCO3)C1 (stereo unspecified)	3	·	·	-5	·	·
CCOC(=O)N1CCC(NC(=O)C2CCN(C(=O)N3CC(C)Oc4ccc(C)cc43)CC2)CC1 (stereo unspecified)	2	1	7.6*	0	-5	1
CC(C)CC(=O)Nc1ccccc1N1CCN(C(=O)c2ccccc2)CC1	8	0	34*	3	-12	0
COc1cccc(CNC(=O)C2CSC3(C)CCC(=O)N23)c1 (stereo unspecified)	0	0	14	-1	-16	0
O=C(O)C1=CCC(c2ccc(Cl)cc2)N(S(=O)(=O)c2ccc(Cl)cc2)C1 (stereo unspecified)	-4	·	·	7	·	·
Cc1cc(C=NNc2ccc([N+](=O)[O-])cn2)c(C)n1-c1ccccc1	-9	·	·	1	·	·
COc1nccnc1NS(=O)(=O)c1ccc(NC=C2CCCCC2=O)cc1	0	·	·	1	·	·
CCCCn1nnnc1NCc1ccc(N(CC)CC)cc1	6	-2	366*	4	1	i
Cc1c(N2C(=O)c3ccc(F)cc3C2=O)c(=O)n(-c2ccccc2)n1C	-4	-1	-2	2	-7	·
CC(C)OC(=O)CSc1nnc(SCc2cccc3ccccc23)s1	29	2	29*	11	100	0
O=C1C(=O)N(Cc2ccco2)C(c2cccc(Cl)c2)/C1=C(\O)c1ccc2c(c1)OCCO2 (stereo unspecified)	-3	0	12	4	-3	0
O=S(=O)(Nc1cccc(S(=O)(=O)N2CCCCC2)c1)c1ccccc1F	-3	-1	26*	9	1	0
CCC(C)NCCOc1ccc(Br)cc1 (stereo unspecified)	5	0	2	4	-11	·
CC(=O)Nc1nn(C)c2nc3cc(C)ccc3cc12	-11	0	0	-4	-2	·
C[C@@]12CCC3[C@@](CCC4[C@@]3(C)CCC[C@@]4(C)C(=O)NC3CCCCC3)(CC1=O)C2 (stereo partly specified)	4	4	-1	6	2	·
COc1ccc(NN=C(C(N)=O)C2=NC(C)(C)Cc3ccccc32)cc1	2	·	·	-1	·	·
O=C(COc1cccc(Cl)c1)Nc1ccccc1N1CCCCC1	-9	0	19	3	9	0
COC(=O)C1=C(c2ccc(OC(F)(F)F)cc2)CC2CCC1N2C(=O)NCc1ccc(F)cc1 (stereo unspecified)	-5	·	·	-6	·	·
COc1ccc(OCCOC(=O)c2cccs2)cc1	4	0	524*	2	80	152
